About 2,200 (0.71%) of roughly 310,000 compounds showed an effect of 50% or more. The effect is printed as a negative number. Only a selection was taken, and strong results are over-represented in it overall.
Target: human ether-à-go-go-related gene (hERG) potassium channel (human, UniProt Q12809)
Test: primary screen, population patch clamp on CHO cells stably expressing hERG; higher = less effect of the substance

Sequence of human ether-à-go-go-related gene (hERG) potassium channel (Q12809 whole entry, looked up): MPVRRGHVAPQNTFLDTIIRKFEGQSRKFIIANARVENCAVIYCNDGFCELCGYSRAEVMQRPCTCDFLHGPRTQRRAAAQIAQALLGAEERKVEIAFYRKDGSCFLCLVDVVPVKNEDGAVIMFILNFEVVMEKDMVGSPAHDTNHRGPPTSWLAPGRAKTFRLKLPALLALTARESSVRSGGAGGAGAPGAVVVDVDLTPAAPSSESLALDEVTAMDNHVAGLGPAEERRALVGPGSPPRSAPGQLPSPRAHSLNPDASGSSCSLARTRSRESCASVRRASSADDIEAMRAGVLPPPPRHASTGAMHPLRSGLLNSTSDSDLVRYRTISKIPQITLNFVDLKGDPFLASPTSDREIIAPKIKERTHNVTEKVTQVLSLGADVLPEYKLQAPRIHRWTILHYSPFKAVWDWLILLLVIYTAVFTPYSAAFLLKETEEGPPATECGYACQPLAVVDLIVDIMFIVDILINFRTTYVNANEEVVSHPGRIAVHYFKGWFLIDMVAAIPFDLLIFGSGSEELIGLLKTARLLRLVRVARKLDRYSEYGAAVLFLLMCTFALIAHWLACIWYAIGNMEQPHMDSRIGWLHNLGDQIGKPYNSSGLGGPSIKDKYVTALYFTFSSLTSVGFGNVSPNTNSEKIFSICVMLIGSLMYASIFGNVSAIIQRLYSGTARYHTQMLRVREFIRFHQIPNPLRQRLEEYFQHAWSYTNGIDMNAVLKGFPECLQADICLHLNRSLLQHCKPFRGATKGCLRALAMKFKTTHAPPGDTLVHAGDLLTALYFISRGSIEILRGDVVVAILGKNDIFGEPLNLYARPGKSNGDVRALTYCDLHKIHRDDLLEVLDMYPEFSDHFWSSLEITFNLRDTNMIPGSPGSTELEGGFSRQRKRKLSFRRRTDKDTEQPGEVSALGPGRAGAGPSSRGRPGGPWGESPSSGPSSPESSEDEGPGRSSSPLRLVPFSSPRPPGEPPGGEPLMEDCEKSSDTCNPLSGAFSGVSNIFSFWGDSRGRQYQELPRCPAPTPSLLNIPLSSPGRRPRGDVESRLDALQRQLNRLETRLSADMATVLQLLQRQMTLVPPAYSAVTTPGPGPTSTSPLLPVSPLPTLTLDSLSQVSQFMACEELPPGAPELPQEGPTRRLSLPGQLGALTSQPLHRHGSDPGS

Compound | hERG current change (%, negative = inhibition) at 1uM [%]
COCC(=O)Nc1c(C(=O)N2CCCC2)oc2ccccc12 | 8.9
Cc1c(CN(C)C)c2c(n1Cc1ccccc1)C(=O)c1ccccc1-2.Cl | -79
CCOC(=O)C1(Cc2cccc(F)c2)CCN(CCCn2cccn2)CC1 | -51.2
Cc1ccc(NC(=S)/N=C(\N)Nc2nc(C)c3cc(C)c(C)cc3n2)cc1C | 8.63
Cc1cccc(-c2ccc(NC(=O)C3CCN(CC4CC4)CC3)cc2)c1 | -5.16
CSCC(C)N1CCC(CO)(CCc2ccccc2)CC1 (stereo not shown) | 13.9
COc1ccc(CCN2CC(C(=O)NCc3ccc(F)cc3)CC2=O)cc1OC (stereo not shown) | 6.95
Br.COc1ccc(C(=O)Cn2c(=N)n(C)c3ccccc32)cc1 | -9.98
OCC1(CCc2ccccc2)CCN(Cc2cc(F)ccc2-n2cccn2)CC1 | -85.3
CC(=O)NCCOc1ccc(C(=O)O)cc1 | 6.2
Cc1ccc(N2CC(C(=O)N3CCN(C(=O)c4ccco4)CC3)CC2=O)cc1 (stereo not shown) | -45.8
O=C(Nc1c2c(nn1-c1ccc([N+](=O)[O-])cc1)CS(=O)(=O)C2)c1ccco1 | -24.1
COc1cccc(C(=O)NCCCN2CCN(CCCNC(=O)c3cccc(OC)c3)CC2)c1 | -65.2
Cn1cc(/C=N/NC(=O)c2ccc(C#N)cc2F)c2ccccc21 | 12.6
Cc1cc(C(=O)N2CCN(c3ccc([N+](=O)[O-])cc3)CC2)c(C)o1 | -35.1
O=C(CN1CCN(c2ccc(F)cc2)CC1)Nc1ccc2c(c1)OCCO2 | 14.1
CCCCn1c(CCNC(=O)CC)nc2ccccc21 | 0.197

Compound | hERG current change (%, negative = inhibition) at 1uM [%]
Cc1ccccc1CSc1ccc2nnc(-c3ccccn3)n2n1 | -50.9
CCOCCCn1c(=N)c(S(=O)(=O)c2ccccc2)cc2c(=O)n3cc(C)ccc3nc21 | 11.3
CC(=O)c1ccc(NC(=S)Nc2cccc(Cl)c2C)cc1 | 12.3
Cc1ccc(C(=O)N/C(=C/c2cccs2)C(=O)N2CCCCC2)cc1 | 10.6
CCN1CCN(Cc2cc(=O)oc3ccc(C)cc23)CC1 | 11.9
O=C(NCc1n[nH]c(=S)n1-c1cccc(Cl)c1)c1ccc(S(=O)(=O)N2CCCCC2)cc1 | 13.6
CC(c1ccco1)N(C(=O)COc1ccccc1[N+](=O)[O-])c1ccccn1 (stereo not shown) | 0.845
O=[N+]([O-])c1ccccc1S(=O)(=O)N(CC(O)CN1CCCCC1)c1ccccc1 (stereo not shown) | 2.79
COCCNc1nc(SCC(=O)N2CCN(c3ccccc3)CC2)nc2ccccc12 | -94.4
COc1ccc(NC(=O)CN2CCN(Cc3ccc4c(c3)OCO4)CC2)cc1OC.O=C(O)C(=O)O | 4.15
CCc1nnc(NC(=O)C(C)N2C(=O)C3C4C=CC(C4)C3C2=O)s1 (stereo not shown) | 3.03
CN(c1ccc(O)cc1)c1nc(O)c(C2=c3ccccc3=NC2=O)s1 | 8.57
COC(=O)/C=C\C(=O)Nc1cccc([N+](=O)[O-])c1 | 8.24
CCN1CCN(c2nc(-c3ccccn3)nc3ccccc23)CC1 | -17.5
c1ccc(C(c2nnnn2Cc2ccco2)N2CCN(c3nc4ccccc4s3)CC2)cc1 (stereo not shown) | 8.1
O=C(NC1CCCN(c2ccc(C(F)(F)F)cn2)C1)c1ccncc1 (stereo not shown) | -51.8
C=CCn1c(COc2ccc(Cl)cc2)nnc1SCC(=O)N/N=C/c1cccc(O)c1 | 4.13

From publication PMC4336329 (PLoS ONE, 2015)
